Compounds with a hit are over-represented: about 6% of the library has one in this group of screens.
D1 PAM = potentiators of human D1 dopamine receptor; 360,000 compounds, 0.036% hits; potentiation, % at 10 µM; HEK293 TREx D1 cells, calcium flux, dopamine EC20 potentiation; in the data active = potentiation above about 30%; also: 0% is about no effect
D1 antag = human D1 dopamine receptor antagonism; activity change, negative = inhibition, % at 10 µM; 360,000 compounds, 3.2% hits; P21728; HEK293 TREx D1 cells, calcium flux, dopamine EC80; hits give low values; in the data active = activity change below about -30%; also: % is scaled to controls: 0 for no effect and ±100 for the full control effect
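Tetracycline-induced HEK293 Trex D1 cells, force-coupled to calcium, dye-loaded; compounds added and read 180 s, then EC80 dopamine added and calcium flux tracked kinetically another 180 s.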
D1 ag = human D1 receptor agonism | activation, % at 2 µM | 360,000 compounds, 1% hits | AID 504660 | HEK293 T-REx D1 cells, calcium flux, agonist mode; in the data active = activation above about 30%; also: 0% is about no effect
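Agonism was scored from calcium flux recorded over 180 s (1 read/s) after pintool compound addition, following a 10-cycle baseline. Cells were inducible force-coupled HEK293 TREx D1, plated overnight at 30 C and loaded with no-wash calcium dye.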
DRD3 antagonist = D3 dopamine receptor (human) antagonism; P35462; D3R cells, DiscoveRx beta-arrestin luminescence, antagonist mode; hits give low values; max response, negative = inhibition, %; 360,000 compounds, 2.5% hits; AID 652054; in the data active = max response below about -50%; inconclusive = no clear call, values can overlap the other calls; also: % is scaled to controls: 0 for no effect and ±100 for the full control effect
Target sequence (P35462 whole entry, looked up): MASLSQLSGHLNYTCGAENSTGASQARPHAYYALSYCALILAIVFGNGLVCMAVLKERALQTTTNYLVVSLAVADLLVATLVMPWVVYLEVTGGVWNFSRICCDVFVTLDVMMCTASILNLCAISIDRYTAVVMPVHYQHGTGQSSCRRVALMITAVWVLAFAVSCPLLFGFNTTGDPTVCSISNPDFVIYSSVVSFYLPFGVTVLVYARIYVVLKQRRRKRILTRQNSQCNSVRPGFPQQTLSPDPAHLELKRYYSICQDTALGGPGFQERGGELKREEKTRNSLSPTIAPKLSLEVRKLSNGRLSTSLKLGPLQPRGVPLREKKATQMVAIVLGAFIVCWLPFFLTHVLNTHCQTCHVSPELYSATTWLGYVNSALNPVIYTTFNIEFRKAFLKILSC
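Cells plated overnight at 1500 cells/well, then exposed to library compounds with dopamine controls for 90 minutes at 37 degrees C. DiscoveRx reagent added for 30–60 minutes at room temperature; luminescence read, quantitative HTS format.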
DRD3 agonist = activates the human D3 dopamine receptor | D3R DiscoveRx beta-arrestin cells, luminescence, 90 min | max activation, % | 410,000 compounds, 0.58% hits | AID 652048; in the data active = max activation above about 30%; also: 0% is about no effect
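Cells at 1500/well, incubated overnight, then treated with pinned compounds (dopamine as control) for 90 min at 37 degrees C. DiscoveRx reagent added for 30 - 60 minutes at room temperature; luminescence read.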
Chronic BCR inh = blocks chronic active B-cell receptor signaling; ABC-DLBCL IkBa-CBG/CBR reporter, luminescence ratio, 4 h; Potency, µM (doses to about 46.1 µM), for inactives: at the top dose activity change, negative = inhibition, usual class: inhibitors; 340,000 compounds, 0.05% hits; AID 493014; active = well fitted inhibition curve with a large enough effect in the signal ratio, with a control signal flat, not every such curve was filed as active; inconclusive = small, poorly fitted or top-dose-only effect, or effect the other way, or a change in a side signal; the % refers to the signal ratio;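 also: potency is read from the fitted curve at half-maximal effect; plate controls were basal doxycycline-induced cells for no effect and cells given 10 µM MG132 for full effect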
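Doxycycline induced both beetle luciferases in TMD8 lymphoma cells; IKK-driven degradation limits the IkappaBalpha-fused green signal, while red luminescence normalises for cell number and nonspecific effects. Compounds tested up to 46 uM, 4 hrs.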
* = called active by the depositor; ? = inconclusive; / = not tested or not shown; ! = not confirmed by another sample; [ ] = another dose, or the depositor's remark.

SMILES | D1 PAM | D1 antag | D1 ag | DRD3 antagonist | DRD3 agonist | Chronic BCR inh
O=C(OCCO)c1c(C2=CCCCC2)oc2c1C(OCCO)CCC2 (stereo not given) | / | / | / | 0 | -5 | /
Cc1ccc(C)c(OCCOCCN2CC(C)OC(C)C2)c1C (stereo not given) | -8 | -10 | 2 | -75* | -5 | ?
CCOC(=O)CSC1=Nc2ccccc2C2=NC(CCC(=O)NCc3ccc(OC)cc3)C(=O)N12 (stereo not given) | 1 | -20 | 1 | / | 5 | 2%
Cc1ccc(NC(=O)Cn2nc([N+](=O)[O-])c(Br)c2C)cc1C | -5 | -33* | 9 | -9 | -21 | -1%
CC(=O)N1CCc2c(sc(NC(=O)c3ccc([N+](=O)[O-])o3)c2C#N)C1 | 0 | -7 | 0 | -59* | -12 | ?
Cc1nnc(NC(=O)c2nc(S(=O)(=O)Cc3ccccc3C)ncc2Cl)s1 | -2 | 7 | 4 | -50* | -10 | ?
CN(Cc1ccccc1)C(=O)c1nc2ccccn2c1CNCCCOc1cccnc1 | -5 | 6 | 2 | -56* | -16 | ?
Oc1c(C(c2ccccc2Cl)N2CCCC2)ccc2cccnc12 (stereo not given) | 3 | 6 | 5 | -53* | -7 | ?
Cc1nc2c(c(C)c1CCC(=O)NCc1ccc(F)cc1)c(=O)n(C)c(=O)n2C | 1 | -11 | 1 | / | 2 | /
COC(=O)c1cccc(NC(=O)CSc2nc(=O)cc(N)n2-c2ccccc2)c1 | -8 | -25 | 1 | -51* | -2 | 8%
CC(=O)Nc1c(C(=O)NCc2ccccc2)nnn1Cc1ccccc1 | 1 | -6 | 3 | -56* | 2 | 1%
Cc1cc2oc(C(=O)Nc3ccc(S(=O)(=O)N4CCCCCC4)cc3)cc(=O)c2cc1C | 1 | 8 | 1 | / | 4 | /
O=C(NCc1ccccn1)C1CCCN(S(=O)(=O)c2cc(Cl)ccc2Cl)C1 (stereo not given) | / | / | / | -21 | -19 | /
COc1ccc(NC(=O)c2cccc(OC(=S)N3CCOCC3)c2)cc1 | -1 | 0 | 3 | 1 | 1 | ?
O=C(Nc1cc(-c2ccc(F)c(F)c2)no1)c1ccccc1F | 0 | -1 | -3 | / | -1 | /
Cc1ccccc1OCC(O)CNC1CCC(NCC(O)COc2ccccc2C)CC1 (stereo not given) | -6 | -25 | 25 | -24 | 3 | ?
Cc1cccc(NC(=O)CN(C)S(=O)(=O)c2ccc3c(c2)c(=O)n(C)c(=O)n3C)c1 | -2 | 11 | -1 | / | 3 | /
O=C(N/N=C(\c1ccccc1)c1cccnc1)c1cccc(F)c1 | -3 | -41* | 2 | -75* | -11 | ?
COC(=O)c1ccc(C)c(NS(=O)(=O)c2ccc(OC)c(OC)c2)c1 | 1 | 22 | 4 | -70* | -7 | 2%
CC(=O)c1cc(C#N)c(N2CCCC2)nc1C | 3 | -36* | 7 | 6 | 7 | 0%
CCCc1nc2ccccc2n1C(C(=O)NC(C)(C)C)C1CC1 (stereo not given) | / | / | / | 18 | 5 | /
O=C(C(=O)N1CCN(C(=O)c2ccco2)CC1)c1cc2ccccc2o1 | / | / | / | 0 | 4 | /
C#CCOCCOCCOCCNc1nc(N2CCN(C(=O)CCCCCCCCCCNC(=O)Cn3cc(CCCCCN)nn3)CC2)nc(N2CCN(C(=O)CCCCCCCCCCNC(=O)[C@@H](CCC(=O)O)n3cc(CCCCCN)nn3)CC2)n1 | -9 | 0 | 39* | 11 | -3 | ?
O=S(=O)(c1ccc(Cl)s1)N1CCN(C/C=C/c2ccccc2)CC1 | 1 | -2 | 11 | -82* | 1 | 4%
Cn1c(=O)c2c(nc(NCc3ccc4c(c3)OCO4)n2Cc2ccccc2Cl)n(C)c1=O | 0 | -81* | 1 | 5 | 8 | 4%
SMILES | D1 PAM | D1 antag | D1 ag | DRD3 antagonist | DRD3 agonist | Chronic BCR inh
COc1cc(N)c(C(=O)c2nccc3cc(OC)c(OC)cc23)cc1OC | -3 | 27 | 15 | -17 | -4 | -15%
CS/C(N)=N/N=C/c1cc(C)ccc1O | 5 | 10 | 4 | -8 | 11 | ?
CCn1cc(C(=O)NC2CCCc3c2cnn3-c2cccc(C)c2C)cn1 (stereo not given) | -7 | -21 | 40* | / | / | ?
Cc1cc(NC(=O)/C=C/c2ccc(F)cc2)n(-c2nc3ccccc3[nH]2)n1 | -8 | -36* | 5 | 0 | 11 | ?
COc1ccc(C[C@H]2CN3C(=NC[C@@H]3Cc3ccc(O)cc3)N2C[C@H](C)NC(=O)CCC2CCCCC2)cc1 | -4 | 17 | 0 | ? | -48 | ?
COc1ccc(/C=N/NC(=O)CCCOc2ccc(Cl)cc2Cl)cc1 | -6 | -32* | 3 | -21 | 3 | -14%
CCOC(=O)c1c(C)[nH]c(C(=O)OC/C(O)=C(\C#N)c2nc3ccccc3[nH]2)c1C | 0 | -15 | 6 | -52* | -1 | ?
CCCCNC(=S)Nc1ccc(-c2nc3ccc(C)cc3s2)cc1 | -10 | -47* | 4 | -12 | 2 | 3%
CCOc1c(Cl)cc(CNc2ccc(N3CCCC3)cc2)cc1OC | 6 | 5 | 1 | ? | -7 | ?
O=C(O)Cn1nnnc1SCC(=O)Nc1ccccc1F | -8 | 1 | 2 | 12 | -3 | -6%
CCCCCCCCN1C(=O)[C@H](CC(=O)NCc2cccc(C(F)(F)F)c2)C[C@@]2(C(=O)OC)CCCCC=C12 | / | / | / | 5 | 1 | /
NC(=S)N/N=C/c1ccc(C23CC4CC(CC(C4)C2)C3)cc1 | 21 | 40 | 1 | -89* | -28 | 2%
CN(C)CCCNc1ncc(C(F)(F)F)cc1Cl | 0 | 12 | 1 | -12 | -14 | 0%
O=C(NCCCN1CCN(c2cccc(Cl)c2)CC1)c1ccc(N2CCCC2=O)cc1 | -11 | 3 | 29 | ? | 11 | ?
C/C=C/c1ccc(OCCCN2C(=O)NC(C)(C)C2=O)c(OC)c1 | 3 | 10 | -1 | -20 | 3 | 2%
COc1ccc(CCNC(=O)c2cc3c(=O)n(C)c4ccccc4c3s2)cc1OC | 2 | -14 | -1 | / | 6 | /
Cc1ccccc1-n1c(-c2ccco2)n[nH]c1=S | 0 | 7 | 4 | -22 | -5 | -2%
COC(=O)c1cccc(S(=O)(=O)N2CCC(NC(=O)Nc3cccc(F)c3)CC2)c1 | -3 | -23 | 3 | ? | 6 | -1%
O=c1[nH][nH]c(C(F)(F)F)c1C=NCc1ccc(Cl)cc1 | 0 | 6 | 4 | -84* | -3 | 0%
Cn1cc(CN2CCC(C(O)c3cccs3)CC2)c(-c2cccc(Cl)c2)n1 (stereo not given) | -6 | -18 | 41* | 19 | 7 | 1%
Cc1ccc(C)c(S(=O)(=O)Nc2ccccc2C(=O)Nc2ccccc2N2CCOCC2)c1 | -1 | / | 0 | -57* | -4 | ?
CC(=O)c1ccc(NC(=O)CCc2c(C)nc3c(c2C)c(=O)n(C)c(=O)n3C)cc1 | -1 | 1 | 1 | / | 0 | /
Cc1ccc(-n2c(=O)c3cccnc3n2CC(=O)Nc2ccc(Br)cc2)cc1C | 1 | -6 | 2 | / | 1 | /

High-throughput results: PubChem BioAssay, National Center for Advancing Translational Sciences (NCATS)
